Data taken from ChEMBL document CHEMBL2218924, “A broad activity screen in support of a chemogenomic map for kinase signalling research and drug discovery” (Biochem J, 2013).

target: MAP kinase-activated protein kinase 2 (Homo sapiens) (UniProt P49137); details: at 1 µM
Sequence (P49137 whole entry, looked up): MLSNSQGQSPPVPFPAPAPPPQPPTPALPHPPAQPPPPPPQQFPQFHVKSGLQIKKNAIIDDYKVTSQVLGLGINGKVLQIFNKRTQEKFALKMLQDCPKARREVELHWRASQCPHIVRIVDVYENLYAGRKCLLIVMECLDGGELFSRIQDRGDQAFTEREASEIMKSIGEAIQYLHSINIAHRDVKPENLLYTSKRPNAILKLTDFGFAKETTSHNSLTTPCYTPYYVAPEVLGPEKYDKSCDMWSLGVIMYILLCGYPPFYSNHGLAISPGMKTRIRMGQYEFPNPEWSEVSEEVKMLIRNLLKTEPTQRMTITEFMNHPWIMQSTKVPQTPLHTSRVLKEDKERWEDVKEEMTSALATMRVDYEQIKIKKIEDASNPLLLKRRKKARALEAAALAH

In order of falling residual activity:
1. Cc1cc(C)c(/C=C2\C(=O)Nc3ccccc32)[nH]1  100%
2. O=C1NC(=O)C(c2cn(CCCO)c3ncccc23)=C1c1cnccn1  93%
3. Nc1ncnc2c1cnn2-c1ccccc1  92%
4. NC(=O)Nc1sc(-c2ccc(F)cc2)cc1C(N)=O  92%
5. CC(C)[C@H](CO)Nc1nc(Nc2cc(N)cc(Cl)c2)c2ncn(C(C)C)c2n1  89%
6. N#C/C(=C\c1ccc(O)c(O)c1)C(=O)NCc1ccccc1  85%
7. CN(C)S(=O)(=O)c1ccc2c(c1)/C(=C/c1cc3c([nH]1)CCCC3)C(=O)N2  81%
8. Oc1cccc(-c2nc(N3CCOCC3)c3oc4ncccc4c3n2)c1  81%
9. COc1ccc(Cl)cc1NC(=O)Nc1cc(C)nc2ccccc12  80%
10. CC(C)(C)c1nc2c3ccc(F)cc3c3c(=O)[nH]ccc3c2[nH]1  79%
11. COc1cc2c(cc1OC)-c1n[nH]c(Nc3cccc(F)c3)c1C2  75%
12. Cn1sc(=O)n(Cc2ccccc2)c1=O  72%
13. O=C1Cc2c([nH]c3ccc([N+](=O)[O-])cc23)-c2ccccc2N1  69%
